According to PubChem BioAssay (NCI):
Values joined by “and” are separate entries in the source; they are usually repeats but may differ in a detail not shown here. Equal values may be shown once. About 83,000 compounds went through this panel and 20% of them were active in at least one assay; those are over-represented in the sample as a whole.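 How to read the values: 0–100, growth inhibition (40 = 60% inhibited); 0, no net growth; -100 to 0, cell death (-40 = 40% of starting cells died; -100 = all dead).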 Active and inactive are the calls of the source. The calls were made as follows: active = growth percent below 10; inactive = the rest.

Experiments:
Assay in all cases: NCI-60 one-dose screen, 48 h (100 = growth as untreated, 0 = no growth, -100 = all killed)
Settings in all cases: 10 µM unless noted
SR leukemia = system: SR leukemia
OVCAR-8 ovarian = system: OVCAR-8 ovarian
OVCAR-5 ovarian = system: OVCAR-5 ovarian
OVCAR-4 ovarian = system: OVCAR-4 ovarian
SK-OV-3 ovarian = system: SK-OV-3 ovarian
IGROV1 ovarian = system: IGROV1 ovarian
OVCAR-3 ovarian = system: OVCAR-3 ovarian
HS 578T breast = system: HS 578T breast
NCI/ADR-RES ovarian = system: NCI/ADR-RES ovarian
RPMI-8226 leukemia = system: RPMI-8226 leukemia

Measured: growth

CCOP(=O)(OCC)/C(C#N)=C/c1c(C)[nH]c2ccccc12
inactive: SR leukemia 94.8% | OVCAR-8 ovarian 94.8% | OVCAR-5 ovarian 103% | OVCAR-4 ovarian 41% | SK-OV-3 ovarian 100% | IGROV1 ovarian 105% | OVCAR-3 ovarian 105% | HS 578T breast 90.8% | NCI/ADR-RES ovarian 97.9%

O=C(O)c1ccc2c3ccc(C(=O)O)c4c(C(=O)O)ccc(c5ccc(C(=O)O)c1c25)c43
inactive: SR leukemia 104% | OVCAR-8 ovarian 98% | OVCAR-5 ovarian 84.2% | OVCAR-4 ovarian 103% | SK-OV-3 ovarian 107% | IGROV1 ovarian 42.4% | OVCAR-3 ovarian 101% | HS 578T breast 107% | NCI/ADR-RES ovarian 114%

CC(O)CCNC(c1ccccc1)C(O)c1ccccc1 (stereo unspecified)
inactive: SR leukemia 105% | OVCAR-8 ovarian 104% | OVCAR-5 ovarian 109% | OVCAR-4 ovarian 107% | SK-OV-3 ovarian 107% | IGROV1 ovarian 95.9% | OVCAR-3 ovarian 132% | HS 578T breast 110% | NCI/ADR-RES ovarian 110%

Cc1c(Cl)cc(Cl)c(N)c1Cl
inactive: SR leukemia 117% | OVCAR-8 ovarian 104% | OVCAR-5 ovarian 107% | OVCAR-4 ovarian 108% | SK-OV-3 ovarian 101% | IGROV1 ovarian 114% | OVCAR-3 ovarian 112% | HS 578T breast 95.3% | NCI/ADR-RES ovarian 105%

CCC/C(=N/NC(N)=O)c1ccco1
inactive: SR leukemia 96.1% | OVCAR-8 ovarian 98% | OVCAR-5 ovarian 91.2% | OVCAR-4 ovarian 102% | SK-OV-3 ovarian 91.6% | IGROV1 ovarian 104% | OVCAR-3 ovarian 117% | HS 578T breast 97.5% | NCI/ADR-RES ovarian 100%

CNc1ccc(O)cc1
inactive: SR leukemia 126% | OVCAR-8 ovarian 96.7% and 106% | OVCAR-5 ovarian 114% and 107% | OVCAR-4 ovarian 94.5% and 106% | SK-OV-3 ovarian 105% and 108% | IGROV1 ovarian 135% and 119% | OVCAR-3 ovarian 113% and 114% | HS 578T breast 115% and 142% | NCI/ADR-RES ovarian 114% and 102%

CC1NC(C)c2ccc3ccccc3c2O1 (stereo unspecified)
inactive: SR leukemia 96.8% | RPMI-8226 leukemia 97.3% | OVCAR-8 ovarian 104% | SK-OV-3 ovarian 106% | IGROV1 ovarian 115% | OVCAR-3 ovarian 106% | HS 578T breast 108% | NCI/ADR-RES ovarian 105%

N#Cc1c(N)nc2c(c(-c3ccc(Cl)cc3)nn2-c2ccccc2)c1C#N
inactive: SR leukemia 104% [100 µM] | OVCAR-8 ovarian 99.8% [100 µM] | OVCAR-5 ovarian 123% [100 µM] | OVCAR-4 ovarian 111% [100 µM] | SK-OV-3 ovarian 94.8% [100 µM] | IGROV1 ovarian 99.2% [100 µM] | OVCAR-3 ovarian 122% [100 µM] | HS 578T breast 83.9% [100 µM] | NCI/ADR-RES ovarian 101% [100 µM]

OC1CCCN(Cc2ccccc2)C1 (stereo unspecified)
inactive: SR leukemia 88.6% | OVCAR-8 ovarian 105% | OVCAR-5 ovarian 108% | SK-OV-3 ovarian 99.7% | IGROV1 ovarian 112% | OVCAR-3 ovarian 113% | HS 578T breast 118% | NCI/ADR-RES ovarian 101%

NCCCCCC(=O)O
inactive: SR leukemia 108% and 79.8% and 111% | OVCAR-8 ovarian 103% [middle of 4 runs] | OVCAR-5 ovarian 98.2% [middle of 4 runs] | OVCAR-4 ovarian 116% and 103% | SK-OV-3 ovarian 103% [middle of 4 runs] | IGROV1 ovarian 116% and 101% | HS 578T breast 110% [middle of 4 runs] | NCI/ADR-RES ovarian 109% [middle of 4 runs]

O=C1C=CC(=O)N1Cc1ccco1
inactive: SR leukemia 74.7% | OVCAR-8 ovarian 85.6% | OVCAR-5 ovarian 62.1% | OVCAR-4 ovarian 106% | SK-OV-3 ovarian 94.2% | IGROV1 ovarian 69.7% | OVCAR-3 ovarian 113% | HS 578T breast 117% | NCI/ADR-RES ovarian 76.6%
